Source: PubChem BioAssay (several laboratories)
GIRK2 act: Activates human GIRK2-containing potassium channels; activation (% efficacy), % for hits at 37.5 µM; HEK293 GIRK2/NPY4 cells, thallium flux fluorescence; AID 1259324; P48051; 34,000 tested, under 10 active;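 active = primary screen hit, no activity in plain HEK293 cells, and in GIRK2-only cells above 5% efficacy rising with concentration; inactive = the rest, including fluorescent compounds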;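 also: efficacy is normalized control-subtracted fluorescence 15 s after thallium addition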
AMPAR-TARP mod: modulators of AMPA receptor GluA2-stargazin complexes; O88602+P19491; HEK293 GluA2+stargazin, membrane potential dye (FDSS), glutamate EC50; hits were called plate by plate, in both directions; calls only at 30 µM; 40,000 tested, 3.5% active;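 active = any of four per-well response measures lying three or more SD from its plate-wide compound average, in either direction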
Target sequence (O88602 whole entry, looked up): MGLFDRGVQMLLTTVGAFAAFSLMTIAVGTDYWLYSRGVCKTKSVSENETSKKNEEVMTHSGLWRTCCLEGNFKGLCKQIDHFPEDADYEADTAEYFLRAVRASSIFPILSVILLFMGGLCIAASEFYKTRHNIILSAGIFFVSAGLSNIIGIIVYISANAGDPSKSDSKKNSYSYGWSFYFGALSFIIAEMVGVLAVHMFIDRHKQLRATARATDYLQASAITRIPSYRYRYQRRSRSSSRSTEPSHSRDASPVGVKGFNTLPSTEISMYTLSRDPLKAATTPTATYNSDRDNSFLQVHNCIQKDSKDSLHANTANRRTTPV
Target sequence (P19491 whole entry, looked up): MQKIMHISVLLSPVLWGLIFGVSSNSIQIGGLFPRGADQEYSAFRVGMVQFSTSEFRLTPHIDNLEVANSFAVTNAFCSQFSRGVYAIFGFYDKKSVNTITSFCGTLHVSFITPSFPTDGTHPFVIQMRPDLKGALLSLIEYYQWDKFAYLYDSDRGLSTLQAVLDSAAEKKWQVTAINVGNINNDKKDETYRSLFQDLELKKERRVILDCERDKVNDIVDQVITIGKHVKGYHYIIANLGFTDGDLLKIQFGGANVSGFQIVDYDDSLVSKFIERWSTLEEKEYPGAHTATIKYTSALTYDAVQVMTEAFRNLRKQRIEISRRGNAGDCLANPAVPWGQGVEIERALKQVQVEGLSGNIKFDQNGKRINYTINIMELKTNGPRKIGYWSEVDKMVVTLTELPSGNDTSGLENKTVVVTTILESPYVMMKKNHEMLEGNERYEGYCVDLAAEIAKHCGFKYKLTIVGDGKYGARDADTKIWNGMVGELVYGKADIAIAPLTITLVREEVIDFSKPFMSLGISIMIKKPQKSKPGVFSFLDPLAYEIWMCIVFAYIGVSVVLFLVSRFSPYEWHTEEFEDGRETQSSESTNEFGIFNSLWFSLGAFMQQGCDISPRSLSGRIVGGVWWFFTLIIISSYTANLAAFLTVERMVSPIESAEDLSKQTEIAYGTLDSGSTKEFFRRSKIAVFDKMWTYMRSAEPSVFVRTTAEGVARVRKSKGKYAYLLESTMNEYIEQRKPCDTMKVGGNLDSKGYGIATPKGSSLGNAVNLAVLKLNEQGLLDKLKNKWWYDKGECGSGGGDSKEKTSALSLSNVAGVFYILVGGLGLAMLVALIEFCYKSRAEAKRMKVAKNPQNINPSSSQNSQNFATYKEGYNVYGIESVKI
Calls only; i = inactive; nt = no result shown; + = active, no number. Only a selection was taken, and hits are over-represented in it overall.

SMILES	GIRK2 act	AMPAR-TARP mod
CCc1ccc(S(=O)(=O)NCCCn2nc(-c3ccc(OC)cc3)ccc2=O)s1	i	+
O=C(NCC(c1ccsc1)N1CCCCCC1)c1c(F)cccc1Cl (stereo unspecified)	i	+
COc1ccc(C)cc1NC(=O)N1CCN(c2cc(OC(C)C)nc(C)n2)CC1	i	i
COc1ccc(Nc2cc(C)nc(N3CCN(C(=O)C4CCCC4)CC3)n2)cc1	i	+
CCCn1c(=O)c2c(nc3n(-c4cc(OC)ccc4OC)c(-c4ccccc4)cn23)n(C)c1=O	nt	+
O=c1nc(SCc2cccc([N+](=O)[O-])c2)c2c(n1CC1CCCO1)CCC2 (stereo unspecified)	i	i
O=C(NC(c1ccccc1)c1ccccc1)N1CCC(c2cccs2)CC1	i	i
Cn1cc(C(=O)N2CCCC2)cc(NC(=O)c2ccco2)c1=O	nt	i
COC(=O)c1ccc(CN2CC(c3nc(-c4cccc(C(F)(F)F)c4)no3)C2)cc1	i	nt
CCNC(=O)CSc1nc(-c2ccccc2)c(NC(=O)CCc2ccc(OC)cc2)s1	i	i
COc1ccc(Cl)cc1NC(=O)NC1CCCCC1N1C(=O)CSC1=O (stereo unspecified)	nt	i
COc1ccc(/C=C/C(=O)Nc2ccc(CC(=O)N3CCC(O)CC3)cc2)cc1OC	i	nt
Cc1cc(C)c(S(=O)(=O)NCC2CCN(C3CCCC3)CC2)cc1C	i	i
O=C(CCCn1nc(-c2ccc(Cl)cc2)ccc1=O)Nc1ccccc1-c1ccccc1	i	i
COc1cccc2sc(NC(=O)c3ccc(S(=O)(=O)C(C)C)cc3)nc12	i	+
CCC(C)NC(=O)Cc1csc(SCC(=O)c2cccs2)n1 (stereo unspecified)	i	nt
CCN(C(=O)Cn1cnc2c(-c3ccccc3)csc2c1=O)c1ccccc1	i	+
CCc1ccccc1NC(=O)Cn1nc(SC)c(S(=O)(=O)c2ccc(F)cc2)c1N	nt	i
CNC(=O)c1ccsc1NC(=O)CCS(=O)(=O)c1ccc(OC)cc1	i	i
Cn1cnc2cc(OC(=O)c3ccc(F)c(F)c3)ccc21	i	i
Cn1nc(NC(=O)c2c[nH]c3ccccc23)c2c1NC(=O)CC2c1ccco1 (stereo unspecified)	i	i
CC1=C(C(=O)Nc2cccc(C(F)(F)F)c2)C(c2ccc(C)cc2)C2=C(CCCC2=O)N1 (stereo unspecified)	nt	+
COCCCNC(=O)C(=O)Nc1ccc([N+](=O)[O-])cc1	nt	+
O=C(Nc1sc2c(c1-c1nc3ccccc3s1)CCN(Cc1ccccc1)C2)c1cccs1	nt	+
COc1cccc(NC(=O)C(=O)NCC(c2ccco2)N(C)C)c1 (stereo unspecified)	i	i
SMILES	GIRK2 act	AMPAR-TARP mod
COc1ccc(CCC(=O)Nc2ccc(CC(=O)NCc3cccs3)cc2)cc1	i	i
CCOC(=O)CCC(=O)Nc1cccc(N2CCCC2=O)c1	i	i
CC(=O)Nc1ccc(NC(=O)Cn2cc(-c3ccccc3)c(N3CCOCC3)n2)cc1	i	nt
COc1ccc(C2(CNS(=O)(=O)c3c(C)n[nH]c3C)CCCC2)cc1	i	+
O=C(Cc1cccs1)N1CCC(c2nnc(-c3ccco3)s2)CC1	i	i
COc1ccc(CCS(=O)(=O)NCC2CCN(C(=O)c3cc4ccccc4o3)CC2)cc1	i	i
Cn1ccc(C(=O)N=c2sc3cc4c(cc3n2C)OCCO4)n1	i	i
COc1cccc2c1OC(c1ccco1)N1N=C(c3cccs3)CC21 (stereo unspecified)	nt	i
Fc1cc(F)c2nc(OC3CCNCC3)sc2c1	i	i
CCOc1ccc(-n2nnnc2CN2CCN(C(=O)c3c(F)cccc3Cl)CC2)cc1	i	+
O=C(Nc1nc(-c2ccncc2)cs1)C1CCCN(S(=O)(=O)c2cccs2)C1 (stereo unspecified)	nt	i
CC(=O)Nc1ccc(NC(=O)CSc2ccc(S(=O)(=O)C(F)(F)F)cc2[N+](=O)[O-])cc1	nt	i
O=S(=O)(NCCCCN1CCOC(c2ccccc2)C1)c1cccc(Cl)c1 (stereo unspecified)	i	nt
Cc1cccc(-n2nnnc2SC(C)C(=O)Nc2cc(C)on2)c1 (stereo unspecified)	nt	i
NC(=O)C1CCN(C(=O)Cc2cc(-c3cc4ccccc4o3)on2)CC1	i	+
COC(=O)c1scc(-c2ccc(C)cc2)c1S(=O)(=O)Nc1ccc(OC)c(OC)c1	i	i
CC1CCN(c2ccc(N3CCN(C(=O)c4cccs4)CC3)nn2)CC1	i	i
COCc1c(C(=O)NC2CCCC2)nnn1-c1ccc(C)cc1	i	+
CC(=O)Nc1sc2c(c1-c1nc3ccccc3s1)CCN(Cc1ccccc1)C2	nt	i
CNC(=O)c1nsc(C(=O)NCc2ccc(OC)c(OC)c2)c1N	i	+
Cc1cccn2c(=O)c(C(=O)NCCCN3CCOCC3)c(O)nc12	i	+
Cc1ccc(C(=O)Nc2ccc(Nc3nc(C)cc(N4CCCCC4)n3)cc2)cc1	nt	+
O=C(/C=C/c1ccccc1)Nc1ccc2c(c1)N(C(=O)c1ccccc1)CCC2	i	+
COc1ccc(-n2nnnc2SC(C)C(=O)Nc2ccc(C(=O)O)cc2)cc1 (stereo unspecified)	nt	+
